Experimental data taken from PubChem BioAssay AID1851 (National Center for Advancing Translational Sciences (NCATS), 2009).
Screen size: about 16,000 compounds; about 5,800 (36%) were called active. Inconclusive results (about 23%) are left out. Calls follow the shape of the dose curve; as a rule, active = well fitted curve in the direction sought with a large enough effect; inconclusive = small, poorly fitted or top-dose-only effect, or effect the other way; inactive = no such curve, though single readings can be large or run the other way. Some of the results follow.

target: Cytochrome P450 2C19 (Homo sapiens) (UniProt P33261); experiment: Cytochrome panel assay with activity outcomes; details: recombinant CYP, pro-luciferin dealkylation, luminescence, p450-cyp2c19; series mostly up to 57.1 µM
Sequence (P33261 whole entry, looked up): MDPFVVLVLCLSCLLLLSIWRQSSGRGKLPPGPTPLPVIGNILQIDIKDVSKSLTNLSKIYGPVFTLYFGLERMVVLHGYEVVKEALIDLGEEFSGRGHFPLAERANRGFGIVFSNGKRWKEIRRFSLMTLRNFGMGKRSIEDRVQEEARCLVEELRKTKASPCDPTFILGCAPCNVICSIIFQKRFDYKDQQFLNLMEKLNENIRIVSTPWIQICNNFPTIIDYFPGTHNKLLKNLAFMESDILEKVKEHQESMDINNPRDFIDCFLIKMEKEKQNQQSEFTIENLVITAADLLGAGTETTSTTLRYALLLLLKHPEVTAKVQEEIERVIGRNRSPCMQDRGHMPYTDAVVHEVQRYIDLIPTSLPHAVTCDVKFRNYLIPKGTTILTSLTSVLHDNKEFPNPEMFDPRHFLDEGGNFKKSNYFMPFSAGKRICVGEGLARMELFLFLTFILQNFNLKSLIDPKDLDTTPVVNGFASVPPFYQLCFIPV
% is scaled to controls: 0 for no effect and ±100 for the full control effect.

| SMILES | AC50 | activity, negative = inhibition |
| --- | --- | --- |
| Cc1noc(C)c1CS(=O)(=O)c1ccc(Br)cc1 | 0.282 µM (active) | – |
| O=C(CCCN1CCC(O)(c2ccc(Br)cc2)CC1)c1ccc(F)cc1 | inactive | – |
| CCN(CC)C(=O)C1CCCN(c2ccc([N+](=O)[O-])cc2/C=N/NC(=O)c2ccc([N+](=O)[O-])cc2)C1 (stereo not given) | 14.1 µM (active) | – |
| COc1ccc2c(C=Nc3c(C)n(C)n(-c4ccccc4)c3=O)c(O)n(Cc3ccco3)c(=O)c2c1 | 10 µM (active) | – |
| CCNc1ncc2ncc(=O)n(Cc3ccc(F)cc3)c2n1 | 15.8 µM (active) | – |
| O=C1C2C3c4ccccc4C(c4ccccc43)C2C(=O)N1c1nc(-c2ccccc2)cs1 (stereo not given) | 1.78 µM (active) | – |
| O=C(NC(=S)Nc1cccc(Cl)c1N1CCCCC1)c1ccco1 | 6.31 µM (active) | – |
| COCCn1c(=O)c(CCc2ccccc2)nc2cnc(OC)nc21 | 0.794 µM (active) | – |
| CCOC(=O)c1c(-c2cccc(C)c2)csc1NC(=O)c1c(-c2ccccc2)noc1C | inactive | – |
| CCOC(=O)c1cnc(-c2ccccc2)nc1Oc1ccccc1 | 14.1 µM (active) | – |
| Cn1c(=O)c2cc(S(=O)(=O)NCCC(=O)Nc3ccc(Cl)cc3)ccc2n(C)c1=O | inactive | – |
| Cc1ccc(NC(=O)/C(=C/c2cccc([N+](=O)[O-])c2)NC(=O)C2CCCCC2)c(C)c1 | inactive | – |
| Cn1c(=O)c2c(n(Cc3ccccc3)c1=O)NC(=O)C2CC(=O)NCc1cccc(Cl)c1 (stereo not given) | inactive | – |
| COc1ccc(CNC(=O)c2csc(Cc3ccc(OC)cc3)n2)cc1 | 8.91 µM (active) | – |
| COc1ccc(S(=O)(=O)N2CCCN(CCC(=O)Nc3cccc(C(F)(F)F)c3)CC2)cc1 | 2.51 µM (active) | – |
| C[C@@H]1C[C@H](OC(=O)c2ccccc2O)CC(C)(C)C1 | 10 µM (active) | – |
| CSCCC(NC=C1C(=O)OC(C)(C)OC1=O)C(=O)O (stereo not given) | inactive | – |
| CCOc1ccc(CCNC(=O)CCCN2C(=O)c3ccccc3C2=O)cc1OCC | 28.2 µM (active) | – |
| Cc1cc(NC(=O)CCN2C(=O)C3C4CCC(C4)C3C2=O)c(C)cc1Br (stereo not given) | 11.2 µM (active) | – |
| Cn1c(=O)c2c(-c3cccc(F)c3)c3c(nc2n(C)c1=O)-c1ccccc1C3O (stereo not given) | inactive | – |

| SMILES | AC50 | activity, negative = inhibition |
| --- | --- | --- |
| Cc1ccc(S(=O)(=O)N[C@H]2COC(=O)[C@H](C)COC(=O)[C@H](C)NC(=O)C/C=C\[C@H]2C)cc1 | – | 16.6% [at 11.4 µM] (inactive) |
| COc1cc(C(=O)Nc2nc3ccc4nc(C)sc4c3s2)cc(OC)c1OC | inactive | – |
| Cc1cccc(CNc2ccnc(-c3ccccc3CN(C)C)n2)c1 | inactive | – |
| Cc1ccccc1C(=O)c1cccn1CC(=O)NCc1ccco1 | 11.2 µM (active) | – |
| O=C(O)c1ccccc1-c1ccccc1C(=O)Nc1ccc2c(c1)Cc1cc(F)ccc1-2 | – | -34% [at 11.4 µM] (inactive) |
| C[C@@H](Cc1ccccc1)Nc1ncnc2c1ncn2[C@@H]1O[C@@H](CO)[C@H](O)[C@@H]1O | inactive | – |
| NC[C@@H]1O[C@H](C23CC4CC(CC(C4)C2)C3)Cc2c1ccc(O)c2O | inactive | – |
| Cc1ccc(C(=O)N/C(=C\c2ccc([N+](=O)[O-])cc2)C(=O)NCCc2ccccc2)cc1 | 2 µM (active) | – |
| COc1ccc2[nH]c(C(=O)c3ccccc3)cc2c1 | inactive | – |
| Cc1cccc(CNc2ccnc(-c3ccccc3Cl)n2)c1 | 1.26 µM (active) | – |
| CCCC(=O)Nc1nc2n(n1)C(c1ccccc1)CC(=O)N2 (stereo not given) | inactive | – |
| NCC[C@H](N)C(=O)O | – | -4.53% [at 11.4 µM] (inactive) |
| CCOc1ccc(C(F)(F)F)cc1NC(C)=O | 28.2 µM (active) | – |
| CNc1ccc(Br)cc(C(=O)/C=C/c2ccc3c(c2)OCO3)c1=O | 1.78 µM (active) | – |
| COc1cccc(Nc2ncc3nc(-c4ccc(F)cc4)c(=O)n(C)c3n2)c1 | inactive | – |
| CN(C)c1ncc2nc(-c3ccc(Cl)cc3)c(=O)n(C[C@H]3CCCO3)c2n1 | inactive | – |
| CCOc1cccc(/C(O)=C2/C(=O)C(=O)N(Cc3ccco3)C2c2ccncc2)c1 (stereo not given) | 10 µM (active) | – |
| CSc1c(-c2ccccc2)nc2ccc(Cl)cc2c1C(=O)O | inactive | – |
| O=C1Cc2c([nH]c3ccc(Br)cc23)-c2ccccc2N1 | inactive | – |
| COc1cc(C(=O)NC(=S)Nc2ccc(Cl)c(C(=O)O)c2)cc(OC)c1OC | inactive | – |

| SMILES | AC50 | activity, negative = inhibition |
| --- | --- | --- |
| Cc1cc(N)n(-c2ccc3ccccc3c2)n1 | 25.1 µM (active) | – |
| COc1ccc(NC(=O)N2CCCC3(CCN(S(C)(=O)=O)CC3)C2)cc1 | inactive | – |
| CCNc1ncc2nc(CCc3ccccc3)c(=O)n(Cc3ccc(F)cc3)c2n1 | inactive | – |
| COCCn1c(=O)c(-c2cc(F)cc(F)c2)nc2cnc(Oc3cccc(Cl)c3)nc21 | inactive | – |
| Cn1ncc2c(NCCc3ccccc3)nc(Cl)nc21 | 0.126 µM (active) | – |
| N[C@@H](CO)C(=O)NNCc1ccc(O)c(O)c1O | inactive | – |
| c1ccc(-n2ncc3c2ncn2cnnc32)cc1 | inactive | – |
| CCCCCNCc1cccc(Br)c1 | 11.2 µM (active) | – |
| O=C(O)CCC(=O)c1ccc(Cl)cc1 | – | 22.7% [at 11.4 µM] (inactive) |
| CCn1c(-c2nonc2NC(=O)c2ccccc2)nc2ccccc21 | 1.58 µM (active) | – |
| COc1cc(N)c(Cl)cc1C(=O)NC1CCN(Cc2ccccc2)CC1 | inactive | – |
| Nc1ccc(-c2sc(N)nc2-c2ccccc2)cc1 | 7.94 µM (active) | – |
| CCCCN(C)S(=O)(=O)c1ccc(C(=O)Nc2nnc(CSC)o2)cc1 | inactive | – |
| COc1ccc2nc(C)cc(SCC(=O)Nc3c(C)cc(C)cc3C)c2c1 | 2.51 µM (active) | – |
| Cc1sc2nc(SCc3nc(-c4cccs4)no3)n(-c3ccccc3)c(=O)c2c1C | inactive | – |
| NC(=O)c1nnn(Cc2cc(Cl)c(C(=O)c3ccc(Cl)cc3)c(Cl)c2)c1N | – | -30.1% [at 11.4 µM] (inactive) |
| c1cc2c(cc1C1CCCCC1)c1c3n2CCN[C@H]3CCC1 | 1 µM (active) | – |
| COc1ccc(NC(=O)N2CCCC3(CCN(C(=O)c4csnn4)CC3)C2)cc1 | inactive | – |
| Cn1cc(C(=O)c2cccc(Cl)c2Cl)cc1C(=O)O | inactive | – |
| CCCc1cc(=O)oc2cc(OCc3cc(OC)c(OC)c(OC)c3)c(Cl)cc12 | inactive | – |
